# Measured values published in PubChem BioAssay (EPA / NIEHS).
# Activity calls are given as the source filed them. The calls were made as follows: active = hit-call score of the fitted dose curve at least 0.9, where 1 is the maximum; inactive = score below 0.9.
# Read-out: Signal transducer and activator of transcription 3 (Homo sapiens) (UniProt P40763)
# Test: LTEA_HepaRG_STAT3: Life Technologies and Expression Analysis (LTEA) Assay for Signal transducer and activator of transcription (STAT3) using HepaRG (AID 2283529)
# Conditions: mRNA level, 48 h; actives raise or lower the signal
# In short: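 In this transcriptional endpoint, HepaRG cultures receive test chemicals at up to 100 uM for 48 h, tested in duplicate. STAT3 mRNA is normalized to ACTB, GAPDH and POLR2A.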
# Chain of Signal transducer and activator of transcription 3 (Homo sapiens) (P40763 whole entry, looked up): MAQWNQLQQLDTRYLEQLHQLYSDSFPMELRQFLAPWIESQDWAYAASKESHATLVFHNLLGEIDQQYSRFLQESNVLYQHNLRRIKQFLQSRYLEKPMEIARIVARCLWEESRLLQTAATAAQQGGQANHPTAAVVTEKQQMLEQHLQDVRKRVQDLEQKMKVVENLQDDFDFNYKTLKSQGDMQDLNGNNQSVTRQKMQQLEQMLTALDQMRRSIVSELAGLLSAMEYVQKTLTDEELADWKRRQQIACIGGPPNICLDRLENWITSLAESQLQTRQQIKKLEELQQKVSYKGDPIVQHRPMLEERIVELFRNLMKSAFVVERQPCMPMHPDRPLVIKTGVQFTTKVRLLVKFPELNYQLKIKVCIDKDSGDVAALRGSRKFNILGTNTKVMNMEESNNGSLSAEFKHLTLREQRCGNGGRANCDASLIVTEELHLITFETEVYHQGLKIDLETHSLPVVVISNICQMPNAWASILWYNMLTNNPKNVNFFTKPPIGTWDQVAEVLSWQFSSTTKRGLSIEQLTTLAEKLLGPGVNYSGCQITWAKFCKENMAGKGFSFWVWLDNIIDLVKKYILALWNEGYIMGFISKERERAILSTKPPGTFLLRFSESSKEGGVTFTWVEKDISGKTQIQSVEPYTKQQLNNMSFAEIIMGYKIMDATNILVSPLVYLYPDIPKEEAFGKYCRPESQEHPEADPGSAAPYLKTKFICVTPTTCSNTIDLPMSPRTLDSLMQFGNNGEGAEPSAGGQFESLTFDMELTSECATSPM
Compound,outcome,AC50
Cc1[nH]cnc1C[C@H]1CCc2c(C)c3ccccc3n2C1=O,inactive,–
Cc1ccc(N)cc1O,inactive,–
COc1ccc(/C=C/S(=O)(=O)NC(=O)c2ccc(C)cc2Cl)cc1,inactive,–
Nc1ccc(Nc2ccccc2)cc1,inactive,–
CNS(=O)(=O)c1cc(C(=O)N2CCC(CCN3C4CCC3CC(n3c(C)nc5ccccc53)C4)(c3cccc(F)c3)CC2)c(Cl)cc1F (stereo not drawn),inactive,–
O=P(OC(CCl)CCl)(OC(CCl)CCl)OC(CCl)CCl,inactive,–
CC(C)c1cccc(C(C)C)c1N1C(=O)c2ccc(O)cc2C1=O,inactive,–
Oc1ccc2c(c1)-c1ccccc1C2,inactive,–
CCOCCO,inactive,–
C=CCCCCCCCCC(=O)O,inactive,–
O=C(O)c1cccc(Oc2ccccc2)c1,inactive,–
CC(C)CC(C)(O)C#CC(C)(O)CC(C)C (stereo not drawn),inactive,–
CC1(C)C(=O)N(Br)C(=O)N1Br,inactive,–
C1=CCCC=CCCC=CCC1,inactive,–
COc1cccc(-c2ccc(/C=C\CN3CCCCCC3)cc2Cl)c1,inactive,–
CC(=O)OCCC(C)C,inactive,–
O=c1n(CC2CO2)c(=O)n(CC2CO2)c(=O)n1CC1CO1 (stereo not drawn),inactive,–
Cc1ccc(O)cc1,inactive,–
CCN(C(=O)c1cc(C)cc(OC[C@H](C)Nc2ccncc2)c1)C(C)C,inactive,–
COC(=O)c1c(Cl)c(Cl)c(C(=O)OC)c(Cl)c1Cl,inactive,–
CC[C@H](C)C(=O)O[C@H]1C[C@@H](C)C=C2C=C[C@H](C)[C@H](CC[C@@H]3C[C@@H](O)CC(=O)O3)[C@H]21,inactive,–
CC(C)=CCC/C(C)=C/CO,inactive,–
CCOC(=O)c1ccc(C2CCC(NC[C@H](O)COc3ccc(O)c(NS(C)(=O)=O)c3)CC2)cc1 (stereo partly drawn),inactive,–
CCOC(=O)COc1ccc2c(c1)CC(NCC(O)c1cccc(Cl)c1)CC2 (stereo not drawn),inactive,–
CC/C(=C\C(=N/O)C(N)=O)C(C)[N+](=O)[O-] (stereo not drawn),inactive,–
O=C(O)CCN(C1(C(=O)NO)CCCC1)S(=O)(=O)c1ccc(Oc2ccc(F)cc2)cc1,inactive,–
O=C1CCC(N2C(=O)c3ccccc3C2=O)C(=O)N1 (stereo not drawn),inactive,–
O=C(OC[C@H]1O[C@@H](OC(=O)c2cc(O)c(O)c(OC(=O)c3cc(O)c(O)c(O)c3)c2)[C@H](OC(=O)c2cc(O)c(O)c(OC(=O)c3cc(O)c(O)c(O)c3)c2)[C@@H](OC(=O)c2cc(O)c(O)c(OC(=O)c3cc(O)c(O)c(O)c3)c2)[C@@H]1OC(=O)c1cc(O)c(O)c(OC(=O)c2cc(O)c(O)c(O)c2)c1)c1cc(O)c(O)c(OC(=O)c2cc(O)c(O)c(O)c2)c1,inactive,–
CCc1cc(SCc2sc(-c3ccc(C(F)(F)F)cc3)nc2CN2CCN(c3ccc(OC)cc3)CC2)ccc1OCC(=O)O,–,93.3 µM (active)

# Read-out: solute carrier (SLCO1B1), SLCO1B1 (gene 10599)
# Test: LTEA_HepaRG_SLCO1B1: Life Technologies and Expression Analysis (LTEA) Assay for solute carrier (SLCO1B1) using HepaRG (AID 2283530)
# Conditions: mRNA level, 48 h; actives raise or lower the signal
# In short: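 SLCO1B1 transcript read by qRT-PCR (Fluidigm arrays), normalized to three housekeeping genes, after 48 h chemical exposure of HepaRG cells; bidirectional concentration-response fitting versus 0.5% DMSO baseline. Eight-point half-log series, maximum 100 uM.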
Compound,AC50,outcome
Cc1[nH]cnc1C[C@H]1CCc2c(C)c3ccccc3n2C1=O,21.5 µM (active),–
Cc1ccc(N)cc1O,–,inactive
COc1ccc(/C=C/S(=O)(=O)NC(=O)c2ccc(C)cc2Cl)cc1,–,inactive
Nc1ccc(Nc2ccccc2)cc1,35.4 µM (active),–
CNS(=O)(=O)c1cc(C(=O)N2CCC(CCN3C4CCC3CC(n3c(C)nc5ccccc53)C4)(c3cccc(F)c3)CC2)c(Cl)cc1F (stereo not drawn),13.1 µM (active),–
O=P(OC(CCl)CCl)(OC(CCl)CCl)OC(CCl)CCl,50 µM (active),–
CC(C)c1cccc(C(C)C)c1N1C(=O)c2ccc(O)cc2C1=O,–,inactive
Oc1ccc2c(c1)-c1ccccc1C2,–,inactive
CCOCCO,–,inactive
C=CCCCCCCCCC(=O)O,–,inactive
O=C(O)c1cccc(Oc2ccccc2)c1,–,inactive
CC(C)CC(C)(O)C#CC(C)(O)CC(C)C (stereo not drawn),–,inactive
CC1(C)C(=O)N(Br)C(=O)N1Br,–,inactive
C1=CCCC=CCCC=CCC1,–,inactive
COc1cccc(-c2ccc(/C=C\CN3CCCCCC3)cc2Cl)c1,74.6 µM (active),–
CC(=O)OCCC(C)C,–,inactive
O=c1n(CC2CO2)c(=O)n(CC2CO2)c(=O)n1CC1CO1 (stereo not drawn),–,inactive
Cc1ccc(O)cc1,–,inactive
CCN(C(=O)c1cc(C)cc(OC[C@H](C)Nc2ccncc2)c1)C(C)C,–,inactive
COC(=O)c1c(Cl)c(Cl)c(C(=O)OC)c(Cl)c1Cl,–,inactive
CC[C@H](C)C(=O)O[C@H]1C[C@@H](C)C=C2C=C[C@H](C)[C@H](CC[C@@H]3C[C@@H](O)CC(=O)O3)[C@H]21,–,inactive
CC(C)=CCC/C(C)=C/CO,–,inactive
CCOC(=O)c1ccc(C2CCC(NC[C@H](O)COc3ccc(O)c(NS(C)(=O)=O)c3)CC2)cc1 (stereo partly drawn),–,inactive
CCOC(=O)COc1ccc2c(c1)CC(NCC(O)c1cccc(Cl)c1)CC2 (stereo not drawn),–,inactive
CC/C(=C\C(=N/O)C(N)=O)C(C)[N+](=O)[O-] (stereo not drawn),–,inactive
O=C(O)CCN(C1(C(=O)NO)CCCC1)S(=O)(=O)c1ccc(Oc2ccc(F)cc2)cc1,–,inactive
O=C1CCC(N2C(=O)c3ccccc3C2=O)C(=O)N1 (stereo not drawn),–,inactive
O=C(OC[C@H]1O[C@@H](OC(=O)c2cc(O)c(O)c(OC(=O)c3cc(O)c(O)c(O)c3)c2)[C@H](OC(=O)c2cc(O)c(O)c(OC(=O)c3cc(O)c(O)c(O)c3)c2)[C@@H](OC(=O)c2cc(O)c(O)c(OC(=O)c3cc(O)c(O)c(O)c3)c2)[C@@H]1OC(=O)c1cc(O)c(O)c(OC(=O)c2cc(O)c(O)c(O)c2)c1)c1cc(O)c(O)c(OC(=O)c2cc(O)c(O)c(O)c2)c1,9.07 µM (active),–
CCc1cc(SCc2sc(-c3ccc(C(F)(F)F)cc3)nc2CN2CCN(c3ccc(OC)cc3)CC2)ccc1OCC(=O)O,7.63 µM (active),–
